The record followed here is PubChem BioAssay.

For test [1], the system named is Wnt5a (protein binding on small-molecule microarray). Nature of the test: Wnt5a binders on small-molecule microarray, primary screen, biophysical, 635/667 nm fluorescence (AID 1142).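 Also: fluorescence read at 667 nm with signal to noise per printed feature.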 To be noted: 635 nm fluorescence, higher = more signal.
The nature of test [2]: cell viability in Huh7 cells, primary screen, cytotoxicity control for HCV replication inhibitor project, CellTiter-Glo luminescence, basal, 48 h (AID 1143).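 Also: Huh7 hepatoma cells carrying a hepatitis C replication reporter with no stimulus; test concentration not given here.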 To be noted: Huh7 HCV replicon, higher = more signal, called active from +8 up or from −8 down. In general terms: ATP-based viability assays read luminescence as a measure of living cells.
Test [3] is described as follows: P. aeruginosa biofilm formation inhibitors, primary screen, PAO1 strain, BacTiter-Glo luminescence, LB-PBS (AID 1144). To be noted: 12 h, higher = more signal.
Test [4] in a line: CREB reporter modulators without forskolin, primary screen, cell-based, PC12, CRE-LacZ reporter, unstimulated (AID 1145). To be noted: no forskolin, luminescence, 4.5 h, higher = more signal, called active from +8 up or from −8 down.
Test [5] can be described thus: CREB reporter modulators under forskolin, primary screen, cell-based, PC12, CRE-LacZ reporter, forskolin-stimulated (AID 1146).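 Also: PC12 cells with 6xCRE LacZ reporter stimulated by forskolin 10 µM; beta-galactosidase reporter signal reflecting CREB driven transcription.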 To be noted: luminescence, 4.5 h, higher = more signal, called active from +8 up or from −8 down.
For test [6], the target named is Streptavidin (Streptomyces avidinii) (UniProt P22629). Briefly: streptavidin binders on small-molecule microarray, primary screen, artefact control for SMM compound annotation, biophysical, 635/667 nm fluorescence (AID 1147).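 Also: signal reflects streptavidin binding to arrayed compounds as a control protein.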 To be noted: streptavidin binding, higher = more signal.
Test [7] can be described thus: small-molecule binders of probe aInhba, primary screen, biochemical, small-molecule microarray, 635/667 nm fluorescence (AID 1148).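 Also: score merges 667nm spot fluorescence with signal-to-noise for antibody binding to printed compounds.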 To be noted: higher = more signal.
Test [8] has as its target Torsin-1A (Homo sapiens) (UniProt O14656). Nature of the test: torsin A binders from cell lysate, primary screen, small-molecule microarray, wild-type, 635/667 nm (AID 1149). To be noted: COS7 hTOR1A-WT lysate, 635 nm fluorescence, higher = more signal.
For test [9] the target is unchanged. Briefly: small-molecule binders of mutant TOR1A in lysate, primary screen, cell lysate, small-molecule microarray, COS7 lysate, 635/667 nm fluorescence (AID 1150).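 Also: score pools 667 nm emission and signal to noise measuring lysate protein binding.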 To be noted: COS7 hTOR1A mutant lysate, 635 nm fluorescence, higher = more signal.
The subject of test [10] is Sonic hedgehog protein (Shh). Nature of the test: small-molecule binders of Shh protein, primary screen, biochemical, small-molecule microarray, 635/667 nm fluorescence (AID 1151).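 Also: Shh protein binding to compounds spotted on small-molecule microarray slides; score combines spot fluorescence intensity with signal-to-noise across triplicate slides.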 To be noted: small-molecule microarray binding, 635 nm fluorescence; higher = more signal.
A short description of test [11]: E. coli DRC41 culture turbidity changes, primary screen, E. coli filamentation inducer project, strain DRC41, OD650, 48 h (AID 1152).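 Also: E. coli MC1000 strain DRC41 lacking acrAB efflux pump and sulA.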 To be noted: E. coli DRC41 (acrAB sulA), higher = more signal, called active from +8 up or from −8 down.
Test [12] is described as follows: small-molecule binders of probe aLefty1, primary screen, biochemical, small-molecule microarray, 635/667 nm fluorescence (AID 1153).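 Also: score merges spot fluorescence with signal-to-noise ratio from the scanned slide images.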 To be noted: higher = more signal.
The nature of test [13]: PSAC antagonists in infected red cells, primary screen, cell-based, P. falciparum Indochina, OD700, 1 h (AID 1154). To be noted: P. falciparum Indochina infected RBC osmotic lysis, higher = more signal, called active from +8 up or from −8 down.
The nature of test [14]: PSAC antagonists in infected red cells, primary screen, cell-based, P. falciparum Indochina, OD700, 2 h (AID 1155).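 Also: lysis reports solute entry through the parasite surface anion channel PSAC; channel blockers reduce lysis of infected cells.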 To be noted: P. falciparum Indochina infected erythrocytes, osmotic lysis OD700; higher = more signal, called active from +8 up or from −8 down.
A short description of test [15]: osmotic lysis modulators in infected erythrocytes, primary screen, PSAC antagonist project, cell-based, P. falciparum Indochina, OD700, 3 h (AID 1156). To be noted: higher = more signal, called active from +8 up or from −8 down.
A short description of test [16]: PSAC antagonists in infected red cells, primary screen, cell-based, P. falciparum Indochina, OD700, 18 h (AID 1157). To be noted: P. falciparum Indochina infected erythrocytes, osmotic lysis OD700, 18 h; higher = more signal, called active from +8 up or from −8 down.
Test [17] in a line: modulators of S6 phosphorylation in cells, primary screen, cell-based, A549, cytoblot, luminescence, serum-stimulated (AID 1158).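 Also: serum-stimulated A549 lung adenocarcinoma cells; signal is phosphorylated S6 detected by cytoblot immunostaining with HRP secondary.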 To be noted: A549 phospho-S6 cytoblot, 5 h, higher = more signal.
Test [18] deals with NADPH oxidase 2 (Homo sapiens) (UniProt P04839). Nature of the test: NOX2-dependent H2O2 signal modulators, primary screen, NOX inhibitor project, cell-based, HEK293-NOX2, PMA-stimulated, Amplex Red fluorescence (AID 1159). Also: test concentration not given here. To be noted: 45 min, higher = more signal, called active from +8 up or from −8 down.
Test [19] has as its target NADPH oxidase 4 (Homo sapiens) (UniProt Q9NPH5). Nature of the test: NOX4-dependent H2O2 signal modulators, primary screen, NOX inhibitor project, cell-based, HEK293-NOX4, tetracycline-induced, Amplex Red fluorescence (AID 1160). To be noted: 45 min, higher = more signal, called active from +8 up or from −8 down.
Test [20] concerns the target NADPH oxidase 5 (Homo sapiens) (UniProt Q96PH1). Briefly: NOX5-dependent H2O2 signal modulators, primary screen, NOX inhibitor project, cell-based, HEK293-NOX5, Amplex Red fluorescence (AID 1161). To be noted: HEK293-NOX5, ionomycin, 45 min, higher = more signal.

Active and inactive are the calls of the source. Unless noted, no rule for the calls is given here.

NADPH oxidase 2 (Homo sapiens), sequence (P04839 whole entry, looked up): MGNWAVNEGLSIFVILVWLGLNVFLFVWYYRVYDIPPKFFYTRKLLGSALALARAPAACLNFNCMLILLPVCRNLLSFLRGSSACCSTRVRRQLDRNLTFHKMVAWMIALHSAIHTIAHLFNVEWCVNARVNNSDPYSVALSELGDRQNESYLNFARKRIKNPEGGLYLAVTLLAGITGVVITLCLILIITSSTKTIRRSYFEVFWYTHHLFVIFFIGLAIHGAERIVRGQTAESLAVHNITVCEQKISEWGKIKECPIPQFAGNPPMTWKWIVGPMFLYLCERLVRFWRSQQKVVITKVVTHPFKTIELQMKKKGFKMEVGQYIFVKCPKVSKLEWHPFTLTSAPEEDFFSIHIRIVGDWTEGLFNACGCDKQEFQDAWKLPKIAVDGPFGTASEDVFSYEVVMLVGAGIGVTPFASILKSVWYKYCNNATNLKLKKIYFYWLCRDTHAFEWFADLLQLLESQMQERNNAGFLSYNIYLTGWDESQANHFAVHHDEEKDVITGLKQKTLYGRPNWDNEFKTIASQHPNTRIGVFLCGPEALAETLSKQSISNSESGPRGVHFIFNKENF
Streptavidin (Streptomyces avidinii), sequence (P22629 whole entry, looked up): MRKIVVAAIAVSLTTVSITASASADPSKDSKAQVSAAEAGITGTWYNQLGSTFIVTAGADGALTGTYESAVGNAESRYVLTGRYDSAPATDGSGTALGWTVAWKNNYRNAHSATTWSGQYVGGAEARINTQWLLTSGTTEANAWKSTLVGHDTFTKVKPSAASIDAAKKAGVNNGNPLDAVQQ
Torsin-1A (Homo sapiens), sequence (O14656 whole entry, looked up): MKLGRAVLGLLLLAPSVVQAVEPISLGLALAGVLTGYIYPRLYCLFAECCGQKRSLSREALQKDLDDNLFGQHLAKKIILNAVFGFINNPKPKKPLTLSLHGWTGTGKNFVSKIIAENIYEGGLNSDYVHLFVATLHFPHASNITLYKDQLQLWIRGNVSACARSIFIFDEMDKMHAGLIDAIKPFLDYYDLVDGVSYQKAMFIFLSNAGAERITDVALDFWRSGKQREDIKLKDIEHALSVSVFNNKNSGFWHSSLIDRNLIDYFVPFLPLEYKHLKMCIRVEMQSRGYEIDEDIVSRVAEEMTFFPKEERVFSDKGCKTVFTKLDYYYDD
NADPH oxidase 5 (Homo sapiens), sequence (Q96PH1 whole entry, looked up): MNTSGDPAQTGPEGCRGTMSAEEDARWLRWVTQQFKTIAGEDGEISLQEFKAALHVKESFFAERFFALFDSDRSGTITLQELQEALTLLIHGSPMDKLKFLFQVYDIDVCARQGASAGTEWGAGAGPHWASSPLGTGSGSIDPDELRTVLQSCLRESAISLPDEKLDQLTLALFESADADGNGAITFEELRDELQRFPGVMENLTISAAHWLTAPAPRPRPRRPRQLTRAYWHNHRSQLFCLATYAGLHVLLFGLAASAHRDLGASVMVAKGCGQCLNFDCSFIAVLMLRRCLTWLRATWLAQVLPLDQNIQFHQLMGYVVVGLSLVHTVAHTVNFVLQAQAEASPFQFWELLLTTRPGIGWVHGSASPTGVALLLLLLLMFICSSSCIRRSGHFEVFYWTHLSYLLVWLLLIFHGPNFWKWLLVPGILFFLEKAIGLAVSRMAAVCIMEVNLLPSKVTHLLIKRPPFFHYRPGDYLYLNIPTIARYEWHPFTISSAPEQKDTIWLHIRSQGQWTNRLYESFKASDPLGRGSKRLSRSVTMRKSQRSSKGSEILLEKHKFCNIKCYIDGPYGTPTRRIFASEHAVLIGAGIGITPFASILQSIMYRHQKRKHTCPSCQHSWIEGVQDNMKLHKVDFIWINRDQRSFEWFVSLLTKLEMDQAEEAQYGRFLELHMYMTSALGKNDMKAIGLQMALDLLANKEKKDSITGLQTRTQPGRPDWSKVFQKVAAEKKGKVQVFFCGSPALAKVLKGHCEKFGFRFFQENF
NADPH oxidase 4 (Homo sapiens), sequence (Q9NPH5 whole entry, looked up): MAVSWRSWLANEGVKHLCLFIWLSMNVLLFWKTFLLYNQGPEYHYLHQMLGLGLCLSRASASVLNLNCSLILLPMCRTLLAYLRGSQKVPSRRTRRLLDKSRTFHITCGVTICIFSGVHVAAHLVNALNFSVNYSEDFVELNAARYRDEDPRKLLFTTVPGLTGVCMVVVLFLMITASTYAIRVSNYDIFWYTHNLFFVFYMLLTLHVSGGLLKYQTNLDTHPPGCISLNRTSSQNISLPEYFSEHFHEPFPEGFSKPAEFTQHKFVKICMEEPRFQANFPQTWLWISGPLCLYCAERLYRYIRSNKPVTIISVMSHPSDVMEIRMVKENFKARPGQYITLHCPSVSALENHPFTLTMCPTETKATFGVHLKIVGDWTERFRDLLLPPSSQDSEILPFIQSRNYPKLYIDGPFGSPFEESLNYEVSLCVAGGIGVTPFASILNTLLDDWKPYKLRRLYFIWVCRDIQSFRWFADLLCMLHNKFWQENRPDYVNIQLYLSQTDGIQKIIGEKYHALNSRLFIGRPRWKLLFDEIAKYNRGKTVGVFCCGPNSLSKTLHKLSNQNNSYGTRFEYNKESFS

`COC(=O)[C@@]1(Cc2ccc(OC)cc2)[C@H]2c3cc(C(=O)N(C)C)n(CCO)c3C[C@H]2CN1C(=O)c1ccccc1`: the composite z-score in test [1] is 0.29; in test [6] it was 1.61; in test [7], 0.488; with Torsin-1A (Homo sapiens) [8], 0.145; in the test with Torsin-1A (Homo sapiens) [9] it was 1.16; in test [10], -0.544. This compound came in with a composite z-score in test [12] of 0.564. Further, the z-score is -0.0015 (inactive) in test [2]; 0.371 (inactive) in test [3]; -0.182 (inactive) in [4]; 1.23 (inactive) in test [5]; -1.2 (inactive) in test [11]; 0.845 (inactive) in test [13]. Also, the z-score in test [14] was 0.145 (inactive); in test [15], 0.0732 (inactive); in test [16] it was 0.446 (inactive); in [17], -0.775; in test [18], 0.331 (inactive); in [19] it was -1.49 (inactive). The z-score in [20] is -1.91.

`CN(C)CCCNC(=O)[C@@]1(c2ccc([N+](=O)[O-])cc2)CC(=O)N(CC23CC4CC(CC(C4)C2)C3)[C@@H]1c1ccc(CO)cc1I`: the composite z-score in test [1] amounted to 0.607; in [6] it was 0.164; in test [7], 0.206; in the test with Torsin-1A (Homo sapiens) [8], 0.835; with Torsin-1A (Homo sapiens) [9], 0.996; in test [10], 1.96. In addition, the composite z-score in [12] came to 0.198. In addition, the z-score was -5.93 (inactive) in test [2]; -0.263 (inactive) in test [3]; 0.468 (inactive) in test [4]; 0.372 (inactive) in [5]; -5.6 (inactive) in test [11]; 11.4 (active) in test [13]. Moreover, the z-score in test [14] was 2.32 (inactive); in [15] it was -8.44 (active); in test [16] it was 0.352 (inactive); in test [17], -2.32; in [18], -10.3 (active); in test [19] it was -5.46 (inactive). For the same compound, in [20], the z-score is -7.32.

As for `COCCOC(=O)N1C(=O)[C@@]2(c3cc(C#CC4=CCCCC4)ccc31)[C@H](c1ccccc1OCCO)N1[C@H](c3ccccc3)[C@H](c3ccccc3)OC(=O)[C@H]1[C@@H]2C(=O)Nc1nc2ccccc2s1`, the composite z-score in [1] turned out to be 0.632; in test [6], 0.827; in test [7] it was 0.0497; in the test with Torsin-1A (Homo sapiens) [8], 0.881; with Torsin-1A (Homo sapiens) [9], 0.344; in test [10] it was 1.27. For the same compound, the composite z-score in [12] amounted to 0.287. In addition, the z-score was -2.06 (inactive) in test [2]; 0.305 (inactive) in test [3]; -0.0526 (inactive) in [4]; 0.687 (inactive) in [5]; -0.541 (inactive) in [11]; 3.53 (inactive) in [13]. Further, the z-score in test [14] was 1.72 (inactive); in [15], -0.507 (inactive); in [16], 1.54 (inactive); in test [17], -0.168; in test [18] it was 1.59 (inactive); in [19], 0.571 (inactive). Besides, the z-score in [20] amounted to 1.41.

As for `Cc1ccc(S[C@]2(C(=O)NCCCN(C)C)CC(=O)N(C3CCCCC3)[C@@H]2c2ccc(CO)cc2)cc1`, the composite z-score is -0.178 in [1]; -0.677 in [6]; -0.0375 in [7]; -1.74 in the test with Torsin-1A (Homo sapiens) [8]; -1.11 with Torsin-1A (Homo sapiens) [9]; -0.728 in [10]. For the same compound, the composite z-score in [12] turned out to be 0.199. In addition, the z-score in [2] was -1.19 (inactive); in test [3], -0.903 (inactive); in [4], 0.0279 (inactive); in [5], 1.46 (inactive); in [11] it was 0.344 (inactive); in test [13], 4.64 (inactive). Moreover, the z-score in [14] was 0.695 (inactive); in [15], 2.17 (inactive); in test [16], 0.819 (inactive); in test [17] it was -0.358; in [18], -2.24 (inactive); in test [19], -2.06 (inactive). This compound also had a z-score in test [20] of -1.4.

On to `COCCOC(=O)N1C(=O)[C@@]2(c3cc(C#CCCO)ccc31)[C@H](C(=O)Nc1nc3ccccc3s1)[C@H]1C(=O)O[C@H](c3ccccc3)[C@H](c3ccccc3)N1[C@@H]2c1ccccc1OCCO`, for which the composite z-score in [1] came out at 0.585; in test [6], 0.968; in test [7], 0.949; with Torsin-1A (Homo sapiens) [8], 0.759; with Torsin-1A (Homo sapiens) [9], 1.12; in test [10], 0.881. This compound also registered a composite z-score in [12] of 1.28. For the same compound, the z-score in test [2] is -1.41 (inactive); in test [3], 0.235 (inactive); in [4] it was -0.0526 (inactive); in test [5], 0.595 (inactive); in test [11], -0.348 (inactive); in test [13] it was 5.19 (inactive). The z-score in test [14] was 1.86 (inactive); in test [15], 0.286 (inactive); in [16] it was 1.36 (inactive); in test [17] it was -0.331; in test [18], 1.89 (inactive); in [19], -0.9 (inactive). In test [20], the z-score is 0.501.
